Bioassay records: PubChem BioAssay, National Center for Advancing Translational Sciences (NCATS)
LmPK inhibitor = qHTS Assay for Inhibitors of Leishmania Mexicana Pyruvate Kinase (LmPK) | AID 1721, 2009 | 290,000 compounds, 0.37% hits | Potency, µM (top dose mostly 57.5 µM), usual class: inhibitors | purified LmPK, Kinase-Glo ATP luminescence, 1 h
Target sequence (Q27686 whole entry, looked up): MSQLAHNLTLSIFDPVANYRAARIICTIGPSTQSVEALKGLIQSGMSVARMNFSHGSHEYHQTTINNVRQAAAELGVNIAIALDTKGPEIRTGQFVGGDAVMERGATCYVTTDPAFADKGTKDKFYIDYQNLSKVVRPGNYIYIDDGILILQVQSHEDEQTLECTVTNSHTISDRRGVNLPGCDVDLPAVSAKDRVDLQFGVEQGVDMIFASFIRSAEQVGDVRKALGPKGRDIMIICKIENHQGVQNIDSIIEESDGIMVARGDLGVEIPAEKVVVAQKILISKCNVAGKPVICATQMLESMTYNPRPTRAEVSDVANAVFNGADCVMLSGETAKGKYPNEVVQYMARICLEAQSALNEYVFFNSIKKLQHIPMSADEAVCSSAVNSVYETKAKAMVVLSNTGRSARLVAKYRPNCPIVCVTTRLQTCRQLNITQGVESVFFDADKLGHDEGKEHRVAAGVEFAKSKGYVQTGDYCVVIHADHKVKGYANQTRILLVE
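In 50 mM imidazole pH 7.2 with 7 mM MgCl2, LmPK (0.1 nM) turned over PEP (0.5 mM) and ADP (0.1 mM) for 1 h at room temperature. Luciferase read-out of ATP.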
AMA1 RON2 block = qHTS for Inhibitors of AMA1-RON; Towards Development of Antimalarial Drug Lead: Primary Screen; Potency, µM (top dose mostly 58.2 µM), actives largely listed as inhibitors; Plasmodium falciparum AMA1 (3D7) - RON2 peptide interaction; 360,000 compounds, 0.2% hits; AlphaScreen AMA1-biotinylated RON2 peptide binding; note: nearly all actives have a fitted effect of over 45% in size
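AMA1 (3D7) with his tag at 25 nM final met compounds first, then biotinylated RON2 peptide at 25 nM; detection used donor plus acceptor beads, 10 µg/mL apiece, read by AlphaScreen after 30 min at room temperature.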
Sm TGR block = qHTS Assay for the Inhibitors of Schistosoma Mansoni Peroxiredoxins; 360,000 compounds, 3% hits; Potency, µM (doses to about 114 µM), actives largely listed as inhibitors; purified TGR, DTNB reduction, TNB absorbance 405 nm; note: nearly all actives have a fitted effect of over 60% in size
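First, TGR (20 nM dispensed) and NADPH were mixed with compound. Second, a 15 min room-temperature incubation followed. Third, further NADPH and then DTNB were added to start the reaction. Finally, TNB absorbance was monitored kinetically.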
Tb PYK inh = qHTS of Trypanosoma Brucei Inhibitors. Potency, µM (top dose mostly 76.8 µM), usual class: inhibitors. AID 624173, 2012. pyruvate kinase (Trypanosoma brucei), Q57TT1. 410,000 compounds, 0.12% hits. TbPYK enzyme, Kinase-Glo Plus ATP luminescence, 45 min; note: nearly all actives have a fitted effect of over 50% in size
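T. brucei PYK with substrate was exposed to pin-transferred compounds across a concentration series, then started with 130 uM ADP (final). After 45 min at room temperature, Kinase-Glo Plus luminescence was read, normalized and curve-fitted.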
RE007 growth inh = qHTS Assay for Inhibitors of the HIV-1 protein Vpr; S. pombe RE007 Vpr strain, BacTiter-Glo ATP luminescence, 24 h; Potency, µM (top dose mostly 92.2 µM), most hits filed as inhibitors; 360,000 compounds, 0.21% hits; active = well fitted falling curve with a large enough effect; inconclusive = small, poorly fitted or top-dose-only effect; inactive = no such curve, though single readings can be large or run the other way; note: nearly all actives have a fitted effect of over 50% in size
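Fission yeast strain RE007, carrying one chromosomally integrated HIV-1 vpr copy, was seeded at OD 0.01 in PMG+AL medium with 23 nL pinned compound. After 24 h at 30 °C and 99% humidity, viability was read by BacTiter-Glo luminescence.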
Hits are given with their value; - = inactive; ? = inconclusive; . = no result given; [ ] = remark or other dose. The list is not random: actives were taken first. Their share in the collection is about 3.2%. Unless noted, calls come from the whole dose curve; as a rule, active = well fitted curve in the direction sought with a large enough effect; inconclusive = small, poorly fitted or top-dose-only effect, or another doubt; inactive = no such curve, though single readings can be large; an effect the other way counts as inactive or inconclusive.

SMILES	LmPK inhibitor	AMA1 RON2 block	Sm TGR block	Tb PYK inh	RE007 growth inh
COC(=O)C(C(=O)OC)C1c2ccccc2C=C(C)N1C(=O)OC (centres undefined)	-[11.5 µM]	.	.	.	.
CCOC(=O)C1C(=O)C=C(c2cccc(NS(C)(=O)=O)c2)CC1c1ccco1 (centres undefined)	-	-	32µM	-	-
Nc1ccc2c(c1)C/C(=C/c1ccco1)C2=O	?	-	16µM	-	?
CC(C)Oc1cccc(C(=O)NC(=S)Nc2cccc(C(F)(F)F)c2)c1	-	-	-	-	-
CC(/C=N/n1c(-c2n[nH]c3c2CCC3)n[nH]c1=S)=C\c1ccco1	-	-	35.5µM	?	-
Cc1cc(C)c2ccc(N)nc2c1O	-	-	-	-	-
Cc1cc(NC(=O)N2CCC(CN3CCOCC3)CC2)ccc1Br	.	.	-	-	.
Cc1ccc2cc3cc(C(=O)NCCCN4CCCCCC4)oc3nc2c1	-	-	32µM	-	?
Cc1ccc(C)c(NC(=O)CCc2nc3cccnc3n2Cc2cccs2)c1	.	.	-	-	.
C#CC1(OC(C)=O)CCC2C3CCC4=CC(OC(C)=O)CCC4C3CCC21C (centres undefined)	.	.	.	-	.
Cc1ccc(-c2nnc(SCC(=O)NC(C)(C)C)nc2-c2ccc(C)cc2)cc1	.	.	-	-	.
O=C(Nc1ccc(F)cc1Cl)C1Cc2ccccc2N1C(=O)c1ccccc1 (centres undefined)	.	.	-	-	.
O=C(O)/C=C/C(=O)c1ccc2c(c1)CCc1ccccc1-2	.	-	0.562µM	35.5µM	?
CN1C[C@H]2c3ccccc3Oc3ccc(Cl)cc3[C@@H]2C1	.	.	.	-	.
CC[C@@H](C)[C@H](NC(=O)OCc1ccccc1)c1nnc([C@@H](NC(=O)OCc2ccccc2)[C@@H](C)CC)o1	-	-	-	-	-
CC(=O)C1=C(c2ccccc2)NC(=S)NC1c1ccc(O)c(O)c1 (centres undefined)	-	?	-	-	-
COCCCNC(=O)C1CCN(C(=O)c2ccc(-n3ccc4ccccc43)s2)CC1	.	.	-	-	.
COC(=O)c1nc(NC(=O)C(C)C)n[nH]1	-	-	17.8µM	-	-
CCOC(=O)C1(C)/C(=N/Nc2ccc(Cl)cc2)C(=O)C(=O)N1c1ccccc1 (centres undefined)	-	-	50.1µM	-	-
Cc1cc2c(cc1S(=O)(=O)CCC(=O)N1CCCCC1C)OCC(=O)N2 (centres undefined)	.	.	-	-	.
Cc1cccc(-c2nc(CS(=O)CC(=O)N3CCCCC3)c(C)o2)c1 (centres undefined)	-	-	35µM	-	-
O=C(CSc1oc(-c2ccco2)nc1S(=O)(=O)c1ccc(F)cc1)NCC1CCCO1 (centres undefined)	-	-	-	-	-
COc1cccc(Cn2c(Oc3cc(C)cc(C)c3)nc3c2c(=O)n(C)c(=O)n3C)c1	.	.	-	-	.
O=C(C1=C[C@@H]2[C@H]3C(=O)N(c4cccc(Cl)c4)C(=O)[C@H]3[C@@H](C(=O)c3ccc(Cl)cc3)N2C=C1)c1ccccc1	-	-	22µM	-	-
Cc1cccn2c(=O)c3cc(C(=O)NC4CCCCCC4)sc3nc12	-	-	35µM	-	-
SMILES	LmPK inhibitor	AMA1 RON2 block	Sm TGR block	Tb PYK inh	RE007 growth inh
CCCCc1cc2c(cn1)=C(OC(=O)c1ccc(Cl)nc1)C(C)(OC(=O)CC)C(=O)C=2 (centres undefined)	-[11.5 µM]	.	.	.	.
COC(=O)c1cnn(-c2nc(OC)cc(OC)n2)c1C	-	-	-	-	-
O=C(CN1CCOCC1)N1CCN(S(=O)(=O)c2ccccc2)C1c1ccccc1 (centres undefined)	-	-	-	-	-
CN(C)c1ccc(CNC(=O)c2ccc(NC(=O)N3CCCCc4ccccc43)cc2)cc1	.	.	-	-	.
O=C(Nc1ccccc1F)c1cnc(N2CCCCC2)c2ccccc12	.	.	-	-	.
Cc1ccc(C)n1C(CC(=O)O)c1ccc(C#N)cc1 (centres undefined)	-	-	40µM	-	-
CCOC(=O)c1cnc2c(Cl)cc(Cl)cc2c1NCCCN1CCOCC1	-	-	13µM	-	-
O=C(Cc1cccs1)N/N=C/C=C\c1ccco1	-	-	25µM	-	-
COc1cc(OC)nc(-n2ncc(Br)c(Br)c2=O)n1	-	-	1.8µM	-	-
C=CCOC(=O)C1=C(C)NC(SCC(=O)NC(=O)OCC)=C(C#N)C1c1cccnc1 (centres undefined)	-	-	39.8µM	-	-
Cc1cccc(C)c1NC(=O)C1c2cccc[n+]2CC(=O)N1Cc1ccc2c(c1)OCO2 (centres undefined)	-	-	-	-	-
CCOc1ccc2c(c1)-c1c(ssc1=S)C(C)(C)N2	-	19µM	-	-	-
O=C1CC(C(=O)N2CCC(N3CCC(C(=O)NC4CC4)CC3)CC2)c2ccccc21 (centres undefined)	-	-	40µM	-	-
COc1ccc(N2C(=O)CC(Sc3ncccc3C(=O)O)C2=O)cc1 (centres undefined)	-	-	?	-	-
CCOC(=O)c1cc(S(=O)(=O)NCc2ccc(OC)cc2)[nH]n1	.	.	-	-	.
CCOC(=O)c1ccc(-n2c(CN(CC)CC)nc3ccc([N+](=O)[O-])cc3c2=O)cc1	-[11.5 µM]	-	11µM	-	-
CCOc1ccc(NC(=O)CC2C(=O)N(c3ccc(OC)cc3)C(=O)N2C2CCCCC2)cc1 (centres undefined)	.	.	-	-	.
O=C(CCCn1c(=O)c2cccn2c2cccnc21)Nc1ccccc1Br	.	.	-	-	.
N#CC1=C(N)Oc2cc(O)ccc2C1c1cccs1 (centres undefined)	-	-	-	-	-
O=C(/C=C/c1ccccc1)/C=C/c1ccccc1	-	-	25µM	-	?
COc1ccccc1CNC(=O)COC(=O)c1cc(-c2ccco2)nc2ccccc12	-	-	10µM	-	-
COc1ccc(C(C)=O)cc1COC(=O)c1cnc(Cl)c(Cl)c1	-	-	1.4µM	-	-
CCOC(=O)C1Nc2ccc(C)cc2C2C=CCC12 (centres undefined)	.	-	.	-	-
CC(=O)Nc1ccc(N2CCCCC2)cc1	-	-	-	-	-
O=C(O)/C=C/C(=O)c1c(-c2ccccc2)[nH]c2ccccc12	-	-	25µM	-	-
SMILES	LmPK inhibitor	AMA1 RON2 block	Sm TGR block	Tb PYK inh	RE007 growth inh
O=S(=O)(CCN1CCCCC1)Oc1ccc(Cl)cc1Cl	-	-	0.447µM	-	-
CC(C)c1onc(C(=O)NC(C)c2ccccc2)c1[N+](=O)[O-] (centres undefined)	-	-	40µM	-	-
COc1cc(/C=N/NC(=O)c2cc(-c3ccco3)nc3ccccc23)cc(OC)c1O	-	-	44.7µM	-	-
CCOC(=O)CN(Cc1ccccc1)C(C(=O)NC1CCCCC1)c1ccc(C)cc1 (centres undefined)	.	.	-	-	.
O=C(c1ccc(-c2nc3ccccc3s2)s1)N1CCOCC1	14µM	-	-	?	?
CCOC(=O)C1=C(C)NC(=S)NC1c1ccc(-c2ccc(Cl)cc2)o1 (centres undefined)	-	-	22µM	-	-
COC(=O)c1ccc(-c2ccc(C(c3c(C)[nH][nH]c3=O)c3c(C)[nH][nH]c3=O)o2)cc1	-	-	8.9µM	-	-
O=C1NNC(c2ccccc2)=N/C1=C\c1ccco1	-	-	20µM	-	-
CS(=O)(=O)Nc1ccc(-c2nc3ccccc3s2)cc1	.	.	-	-	.
